High-throughput results as filed in PubChem BioAssay.
This excerpt belongs to a sample that is enriched for hits.
U2OS ROS induce – inducers of reactive oxygen species in cancer cells. U2OS ROS induction, H2DCF-DA fluorescence. ROS induction (% of piperlongumine), % at 10 µM. 46,000 tested, 2% active; in the data active = ROS induction above about 79%, passing the limit was not always enough
A number is an active result; . = inactive.

SMILES	U2OS ROS induce
CCc1ccc2ncc(S(=O)(=O)c3ccccc3)c(N3CCCCC3)c2c1	.
C[C@@H]1CN([C@H](C)CO)C(=O)c2cccc(NC(=O)Nc3cccc4ccccc34)c2O[C@H]1CN(C)S(=O)(=O)c1ccc(F)cc1	111
CN(C)CCN(C(=O)c1ccc(Br)cc1)c1nc2ccc(Cl)cc2s1	.
COCCOC(=O)N1C(=O)[C@@]2(c3cc(C#CCC(C(=O)OC)C(=O)OC)ccc31)[C@H](c1ccccc1OCCO)N1[C@H](c3ccccc3)[C@H](c3ccccc3)OC(=O)[C@H]1[C@@H]2C(N)=O	407
C[C@H](CO)N1C[C@H](C)[C@H](CN(C)S(=O)(=O)c2cccs2)Oc2ncc(C#Cc3ccc(C(F)(F)F)cc3)cc2C1=O	110
COc1cc(C2NC(=S)NC(C)=C2C(=O)Nc2ccccc2Cl)ccc1OCC#N (stereo unspecified)	102.6
COc1ccc([Si](C)(C)[C@@H]2[C@@H](CCO)O[C@]3(C(=O)N(Cc4ccc(N5CCCCC5=O)cc4)c4ccccc43)[C@H]2C)cc1	.
CC(C)(C)C1CC=C2[C@H](C1)[C@@H](c1ccsc1)C(C#N)=C(N)C2(C#N)C#N (stereo partly specified)	.
C=CCn1c(SCC(=O)Nc2ccc(C)cc2)nnc1C1CC1	.
Cc1cccc(C)c1NC(=O)C1(N(C)C(=O)CSc2nc3ccccc3o2)CCCCC1	.
C[C@@H]1CCCCO[C@H](CN(C)C(=O)c2ccccc2)[C@@H](C)CN([C@H](C)CO)C(=O)c2cc(NC(=O)NC3CCCCC3)ccc2O1	.
C[C@H]1CN([C@@H](C)CO)C(=O)c2cccc(NC(=O)Nc3cccc4ccccc34)c2O[C@@H]1CN(C)S(=O)(=O)c1ccccc1	.
C[C@H]1CN([C@@H](C)CO)C(=O)c2cc(NC(=O)Nc3cccc4ccccc34)ccc2O[C@@H]1CN(C)C(=O)Nc1ccc2c(c1)OCO2	.
CCOC(=O)N1CC=C2C(C1)C(c1cccc(C(F)(F)F)c1)C(C#N)=C(N)C2(C#N)C#N (stereo unspecified)	.
C[C@H](CO)N1C[C@H](C)[C@H](CN(C)Cc2ccc(-c3ccccc3)cc2)Oc2c(NC(=O)C3CC3)cccc2C1=O	.
COC(=O)c1cc2c(=O)n3ccccc3nc2n(C(C)C)c1=N	.
COCCOC(=O)N1C(=O)[C@@]2(c3cc(C#CCNC(N)=O)ccc31)[C@H](c1ccccc1OCCO)N1[C@H](c3ccccc3)[C@H](c3ccccc3)OC(=O)[C@H]1[C@@H]2C(N)=O	.
O=C(O)c1ccccc1C(=O)NCC1COc2ccccc2O1 (stereo unspecified)	.
[N-]=[N+]=NCc1ccccc1C[C@@]1(C(=O)NCc2ccccc2)N=C(c2ccc(OCCCO)cc2)O[C@@H]1c1ccccc1	118
c1ccc(OCc2nc3c4c5c(sc4ncn3n2)CCCC5)cc1	.
CN(C)c1nc(Nc2ccc(OC(F)(F)F)cc2)nc(NC(C)(C)C)n1	.
C[C@H](CO)N1C[C@H](C)[C@@H](CN(C)C(=O)Nc2ccc3c(c2)OCO3)Oc2ccc(NC(=O)Nc3cccc4ccccc34)cc2C1=O	.
Cc1ccc(NS(=O)(=O)c2ccc(NC(=O)CN3C(=O)c4cccc5cccc3c45)cc2)cc1	.
O=C(NC1CCCCC1)c1ccc(Cn2c(=S)[nH]c3ccccc3c2=O)cc1	.
CC(=O)Nc1ncc2c(n1)CC(c1ccccc1)CC2=O (stereo unspecified)	.
SMILES	U2OS ROS induce
COc1ccc(N=c2cc(-c3ccc(OC)cc3)oc3ccc(O)cc23)cc1	193
O=C(CSc1ccc(-c2cccs2)nn1)N1CCc2ccccc21	.
Cc1ccccc1NC(=O)C1CCN(C(=O)c2cc3sccc3n2Cc2ccc(F)cc2)CC1	.
Cc1cc(C)n2nc(SCC(=O)NCc3ccc(Cl)cc3)nc2n1	.
COC(=O)C(CC#Cc1ccc2c(c1)[C@]1(C(=O)N2)[C@H](C(=O)N2CCN(c3ncccn3)CC2)[C@H]2C(=O)O[C@H](c3ccccc3)[C@H](c3ccccc3)N2[C@@H]1c1ccc(OCCO)cc1)C(=O)OC	.
CCOC(=O)N1CCC(NC(=O)c2cc(C)on2)CC1	.
COc1ccc([Si](C)(C)[C@@H]2[C@@H](CCn3cc([C@H](O)c4ccccc4)nn3)O[C@]3(C(=O)N(Cc4cccc(N5CCC5=O)c4)c4ccccc43)[C@H]2C)cc1	.
COCCOC(=O)N1C(=O)[C@@]2(c3cc(C#CC4(O)CCCCCC4)ccc31)[C@H](c1ccccc1OCCO)N1[C@H](c3ccccc3)[C@H](c3ccccc3)OC(=O)[C@H]1[C@@H]2C(N)=O	.
CCC(C)NC(=O)c1nn(C)c2c1COc1ccccc1-2 (stereo unspecified)	.
COC(=O)C(CC#Cc1ccc2c(c1)[C@]1(C(=O)N2)[C@H](c2ccc(OCCO)cc2)N2[C@H](c3ccccc3)[C@H](c3ccccc3)OC(=O)[C@H]2[C@@H]1C(=O)N1CCN(c2ncccn2)CC1)C(=O)OC	.
C[C@@H]1CN([C@@H](C)CO)C(=O)c2cc(NC(=O)Nc3cccc4ccccc34)ccc2O[C@@H]1CN(C)Cc1ccc2c(c1)OCO2	.
CCCn1c(=N)c(C(=O)OC)cc2c(=O)n3ccccc3nc21	.
O=C(NC12CC3CC(CC(C3)C1)C2)C1CCCN1S(=O)(=O)c1ccccc1 (stereo unspecified)	.
CCOc1ccc(-c2nc(C#N)c(N(C)C)o2)cc1	.
CC(=O)N1N=C(c2c(-c3ccccc3)c3cc(Cl)ccc3[nH]c2=O)CC1c1ccco1 (stereo unspecified)	109
COc1cc2c(cc1OC)CN(C(=O)[C@H]1[C@@H]3C(=O)O[C@@H](c4ccccc4)[C@@H](c4ccccc4)N3[C@@H](c3ccc(O)cc3)[C@]13C(=O)Nc1ccc(C#CC4(O)CCCCCC4)cc13)CC2	.
CCOC(=O)C1=CN(c2ccc(C)c(C)c2)C=C(C(=O)OCC)C1c1ccccc1F	95.9
C[C@H]1CN([C@@H](C)CO)C(=O)c2cccc(NC(=O)Nc3ccccc3)c2O[C@@H]1CN(C)S(=O)(=O)c1ccccc1	.
O=C1O[C@@H](c2ccccc2)[C@@H](c2ccccc2)N2[C@@H](c3ccccc3OCCO)[C@]3(C(=O)Nc4ccccc43)[C@@H](C(=O)O)[C@H]12	.
O=C1N=C(c2cccc(O)c2)c2ccccc2Nc2ccccc21	.
O=C1O[C@H](c2ccccc2)[C@H](c2ccccc2)N2[C@H]1[C@@H](C(=O)O)[C@]1(C(=O)Nc3ccccc31)[C@H]2c1ccc(OCCO)cc1	.
Cc1cc(/C=C(/C#N)S(C)(=O)=O)c2c(C)ccc(C(C)C)cc1-2	85
CC(C)(C)N=C(NS(=O)(=O)c1ccc(Br)cc1)c1ccccc1	.
CCCC(O)C#Cc1cnc2c(c1)C(=O)N([C@H](C)CO)C[C@H](C)[C@H](CN(C)S(=O)(=O)c1cccs1)O2 (stereo partly specified)	.
C[C@H]1CN([C@@H](C)CO)C(=O)Cc2cc(NC(=O)c3ccncc3)ccc2O[C@H]1CN(C)S(=O)(=O)c1ccc(Cl)cc1	.
[N-]=[N+]=NCc1ccccc1C[C@@]1(C(=O)N2CCOCC2)N=C(c2ccc(OCCCO)cc2)O[C@@H]1c1ccccc1	.
CCOC(=O)N1CCc2c(sc3c2c(=O)n(Cc2ccccc2)c(=O)n3CC(=O)NC(C)CC)C1 (stereo unspecified)	.
C[C@H]1CN([C@@H](C)CO)C(=O)c2cc(NC(=O)Cc3cn(C)c4ccccc34)ccc2O[C@@H]1CN(C)Cc1ccc(C(F)(F)F)cc1	122.4
